Assay results from PubChem BioAssay (EPA / NIEHS).
Calls of active or inactive are those of the source. Rule for the calls: active = hit-call score of the fitted dose curve at least 0.9, where 1 is the maximum; inactive = score below 0.9.

Legend:
Conditions in all cases: mRNA level, 48 h; actives raise or lower the signal
[1] = read-out: Peroxisomal acyl-coenzyme A oxidase 1 (ACOX1) gene, ACOX1 (gene 51); assay: LTEA_HepaRG_ACOX1: Life Technologies and Expression Analysis (LTEA) Assay for Peroxisomal acyl-coenzyme A oxidase 1 (ACOX1) gene using HepaRG (AID 2283467)
Outline: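 ACOX1 transcript levels were quantified by TaqMan qRT-PCR against three housekeeping genes after 48 h chemical exposure of differentiated human HepaRG cells. Exposure used eight half-log steps topping at 100 uM, 0.5% DMSO vehicle, in duplicate. Bidirectional curve fits were made relative to DMSO.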

[2] = read-out: Alkaline Phosphatase, Placental (ALPP) gene, ALPP (gene 250); assay: LTEA_HepaRG_ALPP: Life Technologies and Expression Analysis (LTEA) Assay for Alkaline Phosphatase, Placental (ALPP) gene using HepaRG (AID 2283468)
Outline: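 HepaRG cells plated 48 h, then exposed in duplicate for 48 h in serum-free induction medium to 8-point half-log series from 100 uM in 0.5% DMSO. ALPP mRNA by TaqMan qRT-PCR, normalized to ACTB/GAPDH/POLR2A; bidirectional fit versus DMSO.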

[3] = read-out: Bcl-2 (BAD) gene, BAD (gene 572); assay: LTEA_HepaRG_BAD: Life Technologies and Expression Analysis (LTEA) Assay for Bcl-2 (BAD) gene using HepaRG (AID 2283469)
Outline: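 Read-out: qRT-PCR of BAD mRNA, normalized to three housekeeping genes. Human HepaRG cultures got 48 h chemical exposure in 0.5% DMSO, duplicate eight-point half-log series topping at 100 uM. Gain or loss of signal fitted versus DMSO vehicle.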

[4] = read-out: Bcl-2 (BAX) gene, BAX (gene 581); assay: LTEA_HepaRG_BAX: Life Technologies and Expression Analysis (LTEA) Assay for Bcl-2 (BAX) gene using HepaRG (AID 2283470)
Outline: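 qRT-PCR read-out of BAX mRNA, normalized to three housekeeping genes, after 48 h chemical exposure of human HepaRG cells in serum-free induction medium; eight-point half-log series, top 100 uM, 0.5% DMSO vehicle; bidirectional fit versus DMSO.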

[5] = read-out: adenosine kinase (ADK) gene, ADK (gene 132); assay: LTEA_HepaRG_ADK: Life Technologies and Expression Analysis (LTEA) Assay for adenosine kinase (ADK) gene using HepaRG (AID 2283471)
Outline: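 Read-out is ADK transcript level measured by qRT-PCR and normalised to three housekeeping genes. Cells are human HepaRG, dosed for 48 h at up to 100 uM in 0.5% DMSO. Gain or loss of signal is fitted against DMSO controls.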

[6] = read-out: Alpha-fetoprotein (AFP) gene, AFP (gene 174); assay: LTEA_HepaRG_AFP: Life Technologies and Expression Analysis (LTEA) Assay for Alpha-fetoprotein (AFP) gene using HepaRG (AID 2283472)
Outline: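 qRT-PCR (Fluidigm TaqMan) readout of AFP transcript, normalized to three housekeeping genes, fitted bidirectionally against 0.5% DMSO baseline. HepaRG cells received chemicals for 48 h in serum-free induction medium, top concentration 100 uM, half-log steps.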

[7] = read-out: BCL2L11 (gene 10018); assay: LTEA_HepaRG_BCL2L11: Life Technologies and Expression Analysis (LTEA) Assay for Bcl-2 (BCL2L11) gene using HepaRG (AID 2283473)
Outline: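 Differentiated human HepaRG cells were exposed 48 h in serum-free induction medium to eight half-log concentrations up to 100 uM in 0.5% DMSO, in duplicate. BCL2L11 mRNA was quantified by TaqMan qRT-PCR, normalized to ACTB, GAPDH and POLR2A; induction or repression fitted versus DMSO.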

[8] = read-out: Apolipoprotein A-V (APOA5) gene, APOA5 (gene 116519); assay: LTEA_HepaRG_APOA5: Life Technologies and Expression Analysis (LTEA) Assay for Apolipoprotein A-V (APOA5) gene using HepaRG (AID 2283474)
Outline: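 Differentiated HepaRG cells in serum-free induction medium, exposed 48 h in duplicate to eight half-log concentrations topping at 100 uM (0.5% DMSO). APOA5 mRNA by Fluidigm TaqMan qRT-PCR, normalized to ACTB, GAPDH and POLR2A; bidirectional fit versus DMSO.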

[9] = read-out: Apoptosis regulator Bcl-2 (Homo sapiens) (UniProt P10415); assay: LTEA_HepaRG_BCL2: Life Technologies and Expression Analysis (LTEA) Assay for Bcl-2 gene using HepaRG (AID 2283475)
Outline: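 qRT-PCR read-out (Fluidigm TaqMan) of BCL2 transcript, normalised to three housekeeping genes, after 48 h chemical exposure of HepaRG cells; 8-point half-log series, top 100 uM, 0.5% DMSO vehicle. Gain or loss of signal fitted relative to DMSO baseline.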

[10] = read-out: Bcl-2 (BID) gene, BID (gene 637); assay: LTEA_HepaRG_BID: Life Technologies and Expression Analysis (LTEA) Assay for Bcl-2 (BID) gene using HepaRG (AID 2283476)
Outline: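 HepaRG, 48 h exposure, 8-pt half-log series, top 100 uM, 0.5% DMSO vehicle, duplicates. Readout: BID mRNA by TaqMan qRT-PCR; housekeeping-normalized; bidirectional curve fit vs DMSO baseline.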

[11] = read-out: Caspase-3 (Homo sapiens) (UniProt P42574); assay: LTEA_HepaRG_CASP3: Life Technologies and Expression Analysis (LTEA) Assay for cysteine-aspartic acid protease (CASP3) using HepaRG (AID 2283477)
Outline: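 Differentiated HepaRG cells, plated 48 h, were treated in duplicate in serum-free induction medium for 48 h with eight half-log concentrations up to 100 uM in 0.5% DMSO. CASP3 mRNA measured by qRT-PCR, normalized to ACTB, GAPDH, POLR2A.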

[12] = read-out: Cytochrome P450 (CYP24A1), CYP24A1 (gene 1591); assay: LTEA_HepaRG_CYP24A1: Life Technologies and Expression Analysis (LTEA) Assay for Cytochrome P450 (CYP24A1) using HepaRG (AID 2283478)
Outline: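 HepaRG cells plated 48 h, then exposed in duplicate in serum-free induction medium for 48 h to 8-point half-log series from 100 uM in 0.5% DMSO. CYP24A1 mRNA by Fluidigm qRT-PCR, normalized to ACTB, GAPDH, POLR2A; bidirectional fit versus DMSO.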

[13] = read-out: Cytochrome P450 (CYP1A2), CYP1A2 (gene 1544); assay: LTEA_HepaRG_CYP1A2: Life Technologies and Expression Analysis (LTEA) Assay for Cytochrome P450 (CYP1A2) using HepaRG (AID 2283479)
Outline: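 Differentiated human HepaRG cells in serum-free induction medium exposed 48 hours in duplicate to 8 half-log concentrations from 100 uM, 0.5% DMSO. CYP1A2 mRNA quantified by qRT-PCR, normalized to ACTB, GAPDH and POLR2A; bidirectional fitting versus DMSO.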

[14] = read-out: cysteine-aspartic acid protease (CASP8), CASP8 (gene 841); assay: LTEA_HepaRG_CASP8: Life Technologies and Expression Analysis (LTEA) Assay for cysteine-aspartic acid protease (CASP8) using HepaRG (AID 2283480)
Outline: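 CASP8 transcript measured by TaqMan qRT-PCR with ACTB/GAPDH/POLR2A normalization, after 48 h chemical exposure of HepaRG cells in serum-free induction medium. Eight concentrations, top 100 uM, half-log steps, 0.5% DMSO vehicle; fits in both directions versus DMSO.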

[15] = read-out: Cytochrome P450 (CYP2B6), CYP2B6 (gene 1555); assay: LTEA_HepaRG_CYP2B6: Life Technologies and Expression Analysis (LTEA) Assay for Cytochrome P450 (CYP2B6) using HepaRG (AID 2283481)
Outline: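 Differentiated human HepaRG cells in serum-free induction medium, dosed in duplicate for 48 h over 8 half-log concentrations topping at 100 uM (0.5% DMSO). CYP2B6 mRNA measured by TaqMan qRT-PCR, normalized to ACTB, GAPDH, POLR2A; bidirectional fit versus DMSO.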

[16] = read-out: Cytochrome P450 2C19 (Homo sapiens) (UniProt P33261); assay: LTEA_HepaRG_CYP2C19: Life Technologies and Expression Analysis (LTEA) Assay for CYP2C19 using HepaRG (AID 2283482)
Outline: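 Differentiated HepaRG cells in serum-free induction medium exposed 48 h in duplicate, 8 concentrations from 100 uM by half-log steps in 0.5% DMSO. CYP2C19 mRNA measured by TaqMan qRT-PCR, normalized to ACTB, GAPDH, POLR2A. Bidirectional fit versus DMSO.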

[17] = read-out: CYP2C8 (gene 1558); assay: LTEA_HepaRG_CYP2C8: Life Technologies and Expression Analysis (LTEA) Assay for CYP2C8 using HepaRG (AID 2283483)
Outline: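 CYP2C8 expression measured by TaqMan qRT-PCR and normalized to three housekeeping genes. HepaRG cultures were treated for 48 h with an eight-point half-log series topping at 100 uM, vehicle 0.5% DMSO, duplicates; fitted both directions against DMSO.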

[18] = read-out: CYP2C9 (gene 1559); assay: LTEA_HepaRG_CYP2C9: Life Technologies and Expression Analysis (LTEA) Assay for CYP2C9 using HepaRG (AID 2283484)
Outline: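 CYP2C9 transcript level, quantified by TaqMan qRT-PCR against three housekeeping genes, was fitted bidirectionally relative to 0.5% DMSO. HepaRG cultures were treated 48 h, in duplicate, at eight half-log concentrations topping at 100 uM.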

[19] = read-out: CYP2E1 (gene 1571); assay: LTEA_HepaRG_CYP2E1: Life Technologies and Expression Analysis (LTEA) Assay for CYP2E1 using HepaRG (AID 2283485)
Outline: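 CYP2E1 transcript was measured by TaqMan qRT-PCR in human HepaRG cultures after 48 h chemical exposure (top 100 uM, half-log steps, 0.5% DMSO vehicle). Housekeeping-gene normalization; gain or loss fitted relative to DMSO baseline.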

[20] = read-out: CYP4A11 (gene 1579); assay: LTEA_HepaRG_CYP4A11: Life Technologies and Expression Analysis (LTEA) Assay for CYP4A11 using HepaRG (AID 2283486)
Outline: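 Differentiated HepaRG cells, 48 h after plating, exposed in duplicate for 48 h to 8 half-log concentrations up to 100 uM in 0.5% DMSO in serum-free induction medium. CYP4A11 mRNA measured by TaqMan qRT-PCR, normalized to ACTB, GAPDH and POLR2A.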

Caspase-3 (Homo sapiens), sequence (P42574 whole entry, looked up): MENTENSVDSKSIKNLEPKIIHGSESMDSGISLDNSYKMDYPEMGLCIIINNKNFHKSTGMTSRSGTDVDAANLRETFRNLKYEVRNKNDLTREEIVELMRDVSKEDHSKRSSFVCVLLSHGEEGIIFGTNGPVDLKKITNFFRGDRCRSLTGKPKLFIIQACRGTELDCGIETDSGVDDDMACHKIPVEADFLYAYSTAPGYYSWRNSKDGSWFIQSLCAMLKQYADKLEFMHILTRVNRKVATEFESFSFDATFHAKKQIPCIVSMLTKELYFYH
Cytochrome P450 2C19 (Homo sapiens), sequence (P33261 whole entry, looked up): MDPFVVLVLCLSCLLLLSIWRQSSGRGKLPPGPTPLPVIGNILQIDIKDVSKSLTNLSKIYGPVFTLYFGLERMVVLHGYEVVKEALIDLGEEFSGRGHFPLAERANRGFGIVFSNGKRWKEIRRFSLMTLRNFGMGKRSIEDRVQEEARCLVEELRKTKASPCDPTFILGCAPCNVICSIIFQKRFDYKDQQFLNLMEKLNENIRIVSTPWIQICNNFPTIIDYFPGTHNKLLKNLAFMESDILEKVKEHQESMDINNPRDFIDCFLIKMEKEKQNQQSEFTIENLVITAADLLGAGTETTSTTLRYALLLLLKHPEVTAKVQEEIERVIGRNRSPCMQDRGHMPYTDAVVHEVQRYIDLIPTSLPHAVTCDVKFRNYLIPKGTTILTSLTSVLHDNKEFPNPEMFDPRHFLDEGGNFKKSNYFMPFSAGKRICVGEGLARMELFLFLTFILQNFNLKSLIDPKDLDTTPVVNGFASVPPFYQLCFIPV
Apoptosis regulator Bcl-2 (Homo sapiens), sequence (P10415 whole entry, looked up): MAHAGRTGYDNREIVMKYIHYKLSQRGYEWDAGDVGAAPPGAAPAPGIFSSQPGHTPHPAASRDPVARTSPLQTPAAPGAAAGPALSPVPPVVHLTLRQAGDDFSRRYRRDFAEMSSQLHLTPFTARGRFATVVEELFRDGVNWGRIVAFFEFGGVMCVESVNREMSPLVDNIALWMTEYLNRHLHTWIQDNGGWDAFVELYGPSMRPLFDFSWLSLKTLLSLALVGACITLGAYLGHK

N#C[C@@H]1CC(F)(F)CN1C(=O)CNC1CC2CCC(C1)N2c1ncccn1 (some centres not stated)
outcome [1]: inactive
outcome [2]: inactive
outcome [3]: inactive
outcome [4]: inactive
outcome [5]: inactive
outcome [6]: inactive
outcome [7]: inactive
outcome [8]: inactive
outcome [9]: inactive
outcome [10]: inactive
outcome [11]: inactive
outcome [12]: inactive
AC50 [13]: 64.4 µM (active)
outcome [14]: inactive
AC50 [15]: 27.8 µM (active)
AC50 [16]: 69 µM (active)
outcome [17]: inactive
outcome [18]: inactive
outcome [19]: inactive
outcome [20]: inactive

CCCCCCC(=O)O
outcome [2]: inactive
outcome [3]: inactive
outcome [4]: inactive
outcome [5]: inactive
outcome [6]: inactive
outcome [7]: inactive
outcome [8]: inactive
outcome [9]: inactive
outcome [10]: inactive
outcome [11]: inactive
outcome [12]: inactive
AC50 [13]: 50 µM (active)
outcome [14]: inactive
outcome [15]: inactive
outcome [16]: inactive
outcome [17]: inactive
outcome [18]: inactive
outcome [19]: inactive
outcome [20]: inactive

Cc1cc(CCN2CCN(c3nsc4ccccc34)CC2)cc2c1NC(=O)CC2(C)C
AC50 [2]: 50 µM (active)
outcome [3]: inactive
AC50 [4]: 93 µM (active)
outcome [5]: inactive
AC50 [6]: 72.6 µM (active)
outcome [7]: inactive
AC50 [8]: 75.9 µM (active)
AC50 [9]: 68.2 µM (active)
outcome [10]: inactive
outcome [11]: inactive
outcome [12]: inactive
AC50 [13]: 12.6 µM (active)
outcome [14]: inactive
AC50 [15]: 79.7 µM (active)
AC50 [16]: 88.4 µM (active)
AC50 [17]: 82.5 µM (active)
AC50 [18]: 80.3 µM (active)
AC50 [19]: 66.2 µM (active)
AC50 [20]: 63.9 µM (active)

COCC(C)O (configuration not stated)
outcome [1]: inactive
outcome [2]: inactive
outcome [3]: inactive
outcome [4]: inactive
outcome [5]: inactive
outcome [6]: inactive
outcome [7]: inactive
outcome [8]: inactive
outcome [9]: inactive
outcome [10]: inactive
outcome [11]: inactive
outcome [12]: inactive
outcome [13]: inactive
outcome [14]: inactive
outcome [15]: inactive
outcome [16]: inactive
outcome [17]: inactive
outcome [18]: inactive
outcome [19]: inactive
outcome [20]: inactive

CN1CCC[C@H]1c1cccnc1
AC50 [1]: 12.6 µM (active)
outcome [2]: inactive
outcome [3]: inactive
outcome [4]: inactive
outcome [5]: inactive
outcome [6]: inactive
outcome [7]: inactive
outcome [8]: inactive
outcome [9]: inactive
outcome [10]: inactive
outcome [11]: inactive
outcome [12]: inactive
outcome [13]: inactive
outcome [14]: inactive
outcome [15]: inactive
outcome [16]: inactive
outcome [17]: inactive
outcome [19]: inactive
outcome [20]: inactive

CCCCCCCCCCCCc1ccccc1S(=O)(=O)O
AC50 [1]: 11.7 µM (active)
AC50 [2]: 91.6 µM (active)
outcome [3]: inactive
AC50 [4]: 50 µM (active)
outcome [5]: inactive
AC50 [6]: 80 µM (active)
outcome [7]: inactive
AC50 [8]: 80.3 µM (active)
AC50 [9]: 50 µM (active)
outcome [10]: inactive
outcome [11]: inactive
outcome [12]: inactive
AC50 [13]: 84.6 µM (active)
outcome [14]: inactive
AC50 [15]: 84.5 µM (active)
AC50 [16]: 87.3 µM (active)
AC50 [17]: 82.3 µM (active)
AC50 [18]: 83.3 µM (active)
AC50 [19]: 78.3 µM (active)
AC50 [20]: 80.7 µM (active)
